Hits are enriched below; roughly 3.1% of the tested compounds scored in any of these assays.
Rin1 Abl inh: blocks binding of human Rin1 to Abl | P00519+Q13671 | TR-FRET Rin1/Abl binding, biochemical | inhibition, % at 7.35 µM | 360,000 compounds, 0.4% hits | AID 588664; in the data active means inhibition above about 5%, passing the limit was not always enough
KLK7 zymogen act: activators of human kallikrein-7 zymogen. P49862. purified proKLK7, EDANS-DABCYL substrate fluorescence; 100% is mature enzyme control, 0% vehicle. 370,000 compounds, 0.9% hits. activation, % at 7 µM;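 active means activation above the mean of all tested compounds plus 3 SD, computed per campaign excluding outliers beyond control limits, cut at about 13% in these data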
UHRF1 MBD2 ctr: human UHRF1 methylated DNA binding inhibitors | 370,000 compounds, 0.75% hits | AID 687016 | inhibition, % at 4.4 µM | UHRF1 binding to methylated oligo, TR-FRET; in the data active means inhibition above about 21%;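 further: UHRF1 SRA domain binding a hemimethylated CpG hairpin DNA probe; 0% = median of test compound wells and 100% = reference inhibitor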
MBD2 DNA inh: MBD2-methylated oligo binding inhibition. TR-FRET, MBD2 binding to methylated oligonucleotide. 370,000 compounds, 0.31% hits. AID 686964. inhibition, % at 4.4 µM; in the data active means inhibition above about 13%
Target sequence (Q9UBB5 whole entry, looked up): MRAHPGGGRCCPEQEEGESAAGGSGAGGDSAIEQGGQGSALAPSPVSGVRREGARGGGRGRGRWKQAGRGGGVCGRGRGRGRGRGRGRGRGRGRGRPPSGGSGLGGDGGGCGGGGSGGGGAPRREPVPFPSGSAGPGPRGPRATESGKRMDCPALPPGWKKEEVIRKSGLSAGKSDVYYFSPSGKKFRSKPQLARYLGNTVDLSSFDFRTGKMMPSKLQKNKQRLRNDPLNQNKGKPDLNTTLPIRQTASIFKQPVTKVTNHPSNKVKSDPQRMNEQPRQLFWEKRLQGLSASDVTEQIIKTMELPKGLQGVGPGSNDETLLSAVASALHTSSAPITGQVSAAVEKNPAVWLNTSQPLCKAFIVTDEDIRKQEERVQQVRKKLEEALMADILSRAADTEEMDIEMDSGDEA
Neddylation inh: blocks human cullin neddylation; P61081+Q13564; TR-FRET cullin neddylation, biochemical; calls only at 25 µM; 360,000 compounds, 0.58% hits; AID 651699; in the data active means inhibition above about 36%
LEDGF integ inh: blocks HIV-1 LEDGF/p75-dependent DNA integration; TR-FRET IN-LEDGF/p75 DNA integration, Eu/Cy5; inhibition, % at 3.7 µM; 370,000 compounds, 0.64% hits; AID 743269;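 active means inhibition above the screen-wide mean plus 3 SD, cut at about 13% in these data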;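 further: signal is the Cy5 over europium emission ratio at 671 and 618 nm; 0% = plate median of compound wells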
IN multimer act: activates HIV-1 integrase multimerization in LEDGF counter-screen; shares compounds with LEDGF integ inh; activation, % at 7.7 µM; 2,000 compounds, 17% hits; TR-FRET HIV-1 integrase multimerization, biochemical; in the data active means activation above about 8.9%
TR-FRET interf: counter-screen for LEDGF/p75 integration inhibitors: TR-FRET optical interference. shares compounds with LEDGF integ inh. TR-FRET optical interference counterscreen, HIV-1 IN multimerization. inhibition, % at 7.7 µM. 2,000 tested, under 10 active. AID 1053135;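 active means inhibition above the mean over all tested compounds plus 3 SD, which no compound reached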;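 further: 0% = integrase with antibodies and DMSO and 100% = antibodies without integrase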
IN-LEDGF confirm: confirmation of HIV-1 LEDGF/p75-dependent integration inhibitors; shares compounds with LEDGF integ inh; TR-FRET LEDGF/p75-dependent HIV-1 integration, biochemical; inhibition, % at 3.7 µM; 2,000 compounds, 36% hits; AID 1053136; in the data active means inhibition above about 14%
Numbers without * were called inactive.

`O=C(Nc1ccc2c(c1)OCO2)c1ccc2sc([C@@H]3O[C@H](CO)[C@H](O)[C@H](O)[C@H]3O)nc2c1` gave Rin1 Abl inh -4.5, KLK7 zymogen act 0.6, UHRF1 MBD2 ctr 0.9, MBD2 DNA inh -0.5, Neddylation inh inactive and LEDGF integ inh 0.0.
`CCCCCn1c(NC(=O)c2ccco2)c(S(=O)(=O)c2ccc(C)cc2)c2nc3ccccc3nc21` gave Rin1 Abl inh -0.3, KLK7 zymogen act -4.8, UHRF1 MBD2 ctr 14.0, MBD2 DNA inh 0.8, LEDGF integ inh 17.3*, IN multimer act 17.3*, TR-FRET interf -61.3 and IN-LEDGF confirm 21.2*.
`O=Cc1ccc(-c2c(-c3ccccc3)oc3c2C(OCCCCO)CCC3)o1` (configuration not stated) gave KLK7 zymogen act 1.1, UHRF1 MBD2 ctr 2.0, MBD2 DNA inh -1.2, LEDGF integ inh 30.1*, IN multimer act 0.1, TR-FRET interf -0.3 and IN-LEDGF confirm 6.1.
Screening CC(=O)N=c1c(C#N)cc2c(=O)n3cccc(C)c3nc2n1Cc1ccco1 returned Rin1 Abl inh -3.1, KLK7 zymogen act 5.9, UHRF1 MBD2 ctr 2.9, MBD2 DNA inh -4.5 and LEDGF integ inh -0.7.
Screening CC(C)C1Nc2c(O)cc(Cl)c([N+](=O)[O-])c2C2C=CCC21 (configuration not stated) returned Rin1 Abl inh -1.9, KLK7 zymogen act 0.1, UHRF1 MBD2 ctr -5.4, MBD2 DNA inh -5.5, Neddylation inh inactive, LEDGF integ inh 26.1*, IN multimer act 1.1, TR-FRET interf -4.0 and IN-LEDGF confirm 10.7.
`COc1ccc(N2CCN(C(=O)c3ccc(CS(=O)Cc4ccc(Cl)cc4)o3)CC2)cc1` (configuration not stated) gave Rin1 Abl inh 0.9, KLK7 zymogen act 0.5, UHRF1 MBD2 ctr 0.1, MBD2 DNA inh 4.7, Neddylation inh inactive and LEDGF integ inh -2.3.
O=C(CSc1nnc(COc2ccccc2)n1Cc1ccco1)NCc1ccco1 was read as Rin1 Abl inh 2.5, KLK7 zymogen act 0.5, UHRF1 MBD2 ctr 11.1, MBD2 DNA inh 1.4, Neddylation inh inactive, LEDGF integ inh 27.8*, IN multimer act 4.7, TR-FRET interf -23.5 and IN-LEDGF confirm 18.9*.
`O=C(O)CC(CNS(=O)(=O)c1ccccc1)c1ccccc1` (configuration not stated) gave Rin1 Abl inh 3.4, KLK7 zymogen act 0.2, UHRF1 MBD2 ctr 4.8, MBD2 DNA inh 3.7, Neddylation inh inactive and LEDGF integ inh -4.1.
Screening O=C(O)c1ccc(N=C2c3ccccc3-c3ccccc32)cc1 returned Rin1 Abl inh -1.6, KLK7 zymogen act 0.6, UHRF1 MBD2 ctr 2.7, MBD2 DNA inh 0.7, Neddylation inh inactive and LEDGF integ inh 1.2.
Screening COc1cc2sc3cc(NCCCN4CCOCC4)ccc3c(=O)c2cc1OC returned Rin1 Abl inh -7.8, KLK7 zymogen act -49.9, UHRF1 MBD2 ctr 1.4, MBD2 DNA inh 5.3, Neddylation inh inactive and LEDGF integ inh 2.3.
`O=C(O)C(C(=O)/C=C/c1ccco1)=C1SCCS1` gave Rin1 Abl inh -1.1, KLK7 zymogen act 0.6, UHRF1 MBD2 ctr 19.9, MBD2 DNA inh -1.8, Neddylation inh inactive, LEDGF integ inh 17.5*, IN multimer act 0.9, TR-FRET interf -4.6 and IN-LEDGF confirm 32.5*.
Screening CCC1CCCN1Cn1cnc2c([nH]c3ccc(Cl)cc32)c1=O (configuration not stated) returned Rin1 Abl inh -1.1, KLK7 zymogen act 0.4, UHRF1 MBD2 ctr 0.2, MBD2 DNA inh 0.9, Neddylation inh inactive and LEDGF integ inh 4.4.
Screening COc1cccc(CNC(=O)CN2CCCc3ccccc32)c1OC returned KLK7 zymogen act 0.7, UHRF1 MBD2 ctr -0.5, MBD2 DNA inh -1.1 and LEDGF integ inh 0.1.
Screening CS(=O)(=O)N1CCN(c2ccc(NC(=O)CSc3ccc(Cl)cc3)cc2)CC1 returned Rin1 Abl inh -0.6, KLK7 zymogen act 0.2, UHRF1 MBD2 ctr -0.8, MBD2 DNA inh -5.5, Neddylation inh inactive, LEDGF integ inh 63.4*, IN multimer act -1.6, TR-FRET interf 8.3 and IN-LEDGF confirm -1.1.

Screening data (PubChem)
